# About 14,000 (4.5%) of roughly 310,000 compounds showed an effect of 50% or more. Effects have a minus sign here. This excerpt belongs to a sample that is enriched for strong results.
# Biological target: human ether-à-go-go-related gene (hERG) potassium channel (human, UniProt Q12809)
# Test: primary screen, population patch clamp on CHO cells stably expressing hERG; higher = less effect of the substance
# 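Also: peak tail current of the secondary pulse compared with the same well before compound.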
# Chain of human ether-à-go-go-related gene (hERG) potassium channel (Q12809 whole entry, looked up): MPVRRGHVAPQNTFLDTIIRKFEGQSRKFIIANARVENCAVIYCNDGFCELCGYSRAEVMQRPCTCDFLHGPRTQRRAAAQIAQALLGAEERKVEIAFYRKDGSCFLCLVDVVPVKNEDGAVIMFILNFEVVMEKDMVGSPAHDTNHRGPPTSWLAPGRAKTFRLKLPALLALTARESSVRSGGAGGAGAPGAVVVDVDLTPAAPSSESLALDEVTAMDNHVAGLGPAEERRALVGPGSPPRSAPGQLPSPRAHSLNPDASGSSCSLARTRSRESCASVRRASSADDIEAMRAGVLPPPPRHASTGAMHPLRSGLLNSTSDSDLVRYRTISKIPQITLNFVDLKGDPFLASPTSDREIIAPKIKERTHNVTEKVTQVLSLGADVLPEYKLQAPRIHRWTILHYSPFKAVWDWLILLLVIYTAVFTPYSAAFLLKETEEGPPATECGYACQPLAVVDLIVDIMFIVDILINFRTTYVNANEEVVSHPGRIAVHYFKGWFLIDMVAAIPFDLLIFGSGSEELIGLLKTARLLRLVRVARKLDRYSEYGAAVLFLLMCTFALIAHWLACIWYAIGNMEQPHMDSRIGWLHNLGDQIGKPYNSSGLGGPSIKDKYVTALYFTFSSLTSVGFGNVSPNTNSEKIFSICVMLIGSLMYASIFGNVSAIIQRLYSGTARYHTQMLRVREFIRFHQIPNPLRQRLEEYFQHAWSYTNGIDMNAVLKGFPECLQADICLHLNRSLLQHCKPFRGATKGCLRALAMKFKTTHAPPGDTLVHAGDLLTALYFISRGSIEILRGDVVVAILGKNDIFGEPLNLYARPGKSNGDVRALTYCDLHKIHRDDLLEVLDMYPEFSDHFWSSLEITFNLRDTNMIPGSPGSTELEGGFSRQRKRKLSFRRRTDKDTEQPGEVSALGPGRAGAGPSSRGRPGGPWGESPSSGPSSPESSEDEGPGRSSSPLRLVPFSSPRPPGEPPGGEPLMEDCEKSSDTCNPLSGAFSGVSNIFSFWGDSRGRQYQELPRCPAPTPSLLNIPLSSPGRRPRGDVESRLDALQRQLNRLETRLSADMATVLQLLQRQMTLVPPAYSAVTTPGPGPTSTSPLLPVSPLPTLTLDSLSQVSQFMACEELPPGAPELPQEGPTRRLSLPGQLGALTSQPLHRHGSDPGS
row,Structure (SMILES),"hERG current change (%, negative = inhibition) at 10uM [%]"
1,COc1ccc(C(CNC(=O)c2ccc(-c3cccc(C(F)(F)F)c3)o2)N2CCOCC2)cc1 (stereo not shown),-6.09
2,O=C(CCN1CCN(c2ccccc2)CC1)NNC(=O)Cc1ccccc1Cl,5.76
3,c1ccc(C(c2ccccc2)c2noc(CN3CCC(c4ccncc4)CC3)n2)cc1,-32.7
4,CNCC(=O)Nc1ccc(Cl)c(C(F)(F)F)c1,17.6
5,CC(C)c1ccc(NC2CCCN(C(=O)CCN3CCOCC3)C2)cc1 (stereo not shown),0.518
6,Cn1cc(C2=C(c3ccc(Cl)cc3Cl)C(=O)NC2=O)c2ccccc21,33
7,C=CCn1c(Oc2ccccc2F)nc2c1c(=O)n(C)c(=O)n2C,2.59
8,CCc1ccc(CN(C)C(=O)CCc2nc3ccccc3n(-c3ccc(OC)cc3)c2=O)cc1,-0.36
9,COc1ccc(CNC(C)Cc2cccs2)cc1 (stereo not shown),-2.79
10,O=C(c1cccs1)N1CCN(c2ccc(F)cc2)CC1,-9.63
11,Oc1cccc(Nc2ncnc3ccccc23)c1,3.18
12,Cc1nc2nc(-c3ccccc3)[nH]n2c(=O)c1C,-3.77
13,Nc1nnc(SCC(=O)NCCOc2ccccc2)s1,4.23
14,Cc1ccnn1CC(=O)N/N=C/c1ccc([N+](=O)[O-])s1,-3.9
15,COc1ccc(S(=O)(=O)N(CCCN2CCOCC2)Cc2ccc(OC)c(OC)c2)cc1,-39.9
16,CCOc1cc(/C=N/Nc2cc(C)nc3ccc(C)cc23)ccc1O,11.1
17,O=C(NCc1ccccc1F)C(=O)NCC1OCCCN1S(=O)(=O)c1cccs1 (stereo not shown),9.19
18,Cc1ccccc1CS(=O)(=O)CCC(=O)NCCCN1CCOCC1,-10.6
19,COc1ccc(/C=C/C(=O)OCC(=O)Nc2c(C)cccc2C)cc1,12.5
20,c1ccc2c(c1)OCCOCCOCCO2,10
21,O=C(NCc1ccc2c(c1)OCO2)Nc1ccc(Cl)cc1,5.12
22,COc1cc(NC2c3ccccc3C(=O)N2Cc2ccc3c(c2)OCO3)cc(OC)c1 (stereo not shown),-22.4

row,Structure (SMILES),"hERG current change (%, negative = inhibition) at 10uM [%]"
1,COc1ccccc1CNC(=O)C1=C(C)C(=O)OC12CCC(C)CC2 (stereo not shown),-2.21
2,Cn1cc(C(=O)OCC(=O)Nc2ccccc2)c2ccccc21,-8.39
3,CCOc1ccc(NC(=O)NCC2CCN(Cc3ccc(F)cc3)CC2)cc1,-76.4
4,CC(C)(c1ccccc1)c1ccc(OCCCN2CCNCC2)cc1.O=C(O)C(=O)O,3.19
5,CCOC(=O)CNc1c(-c2ccc(OC)cc2)nc2ccc(Cl)cn12,-73.5
6,COCCCNC(=O)CCNS(=O)(=O)c1ccc(C)cc1,-1.45
7,Cc1cc(OCCN2CCCC2)ccc1[N+](=O)[O-].O=C(O)C(=O)O,-9.82
8,Cc1cc(C)c(S(=O)(=O)Nc2cccc3nsnc23)c(C)c1,-3.18
9,Cc1ccc(-n2c3c(cc(C(=O)NCc4ccco4)c2=O)C(=O)CCC3)cc1,-53.8
10,COc1ccc(-c2c(-c3cc(OC)cc(OC)c3)n(C)c3ccc(-c4ccc(S(N)(=O)=O)cc4)cc23)cc1,14.8
11,CN1CCN(c2ccc(S(=O)(=O)N3CCOCC3)cc2NC(=O)CC(C)(C)C)CC1,8.55
12,COc1ccc(CCN(C)C(=O)c2cc(-c3ccccc3)nc3ccc(C)cc23)cc1OC,-52.1
13,COc1ccccc1N/C(=N/S(=O)(=O)c1ccc(Cl)cc1)c1ccccc1,-35.1
14,CCOc1ccccc1NC(=O)C(c1ccccc1)N1CCN(CC(=O)N2CCOCC2)CC1 (stereo not shown),-76.1
15,COc1cc(C(C)=O)ccc1OCC(O)Cn1nc(C)c(Br)c1C (stereo not shown),-7
16,Cc1cccc(NS(=O)(=O)c2cc3c4c(c2)CCC(=O)N4CCC3)c1,-21.6
17,O=C(Nc1cccc(C(F)(F)F)c1)c1c(O)c2ccccc2[nH]c1=O,16
18,O=C(Nc1ccc(-n2ccnc2P(=O)(O)c2ccccc2)cc1)c1ccccc1Br,-14.9
19,CCOc1ccc(CN(C)CC(=O)NCc2ccccc2Cl)cc1,-89.1
20,Cc1ccc(NC(=O)CN(C)S(=O)(=O)c2cccc3cccnc23)c(C)c1,4.3
21,Cc1c(Cl)c([N+](=O)[O-])nn1CC(=O)Nc1ccc2c(c1)OCO2,18.4
22,CCOC(=O)N1CCC(NC(=O)CSCc2nc(-c3ccccc3Cl)oc2C)CC1,-19.5

row,Structure (SMILES),"hERG current change (%, negative = inhibition) at 10uM [%]"
1,CC12CCC(C(=O)NCc3ccco3)(OC1=O)C2(C)C (stereo not shown),2.02
2,O=C(O)C(=O)O.O=C(c1ccc([N+](=O)[O-])cc1)N1CCN(Cc2ccccc2[N+](=O)[O-])CC1,-75
3,Cc1c(CN(C)C)c2c(n1Cc1ccccc1)C(=O)c1ccc(Br)cc1-2.Cl,-74.5
4,CCN1CCN(C(C)C(=O)Nc2c(C)n(C)n(-c3ccccc3)c2=O)CC1.O=C(O)C(=O)O (stereo not shown),18.6
5,Cl.O=C(CCN1CCc2ccccc2C(c2ccccc2)C1)c1ccc2c(c1)OCCO2 (stereo not shown),-0.525
6,O=C(Nc1ccnn1C1CCN(Cc2ccc(O)c(Cl)c2)CC1)C1CCCC1,-33
7,Cc1occc1C(=O)N1CCN(S(C)(=O)=O)CC1,7.58
8,O=C(O)C(=O)O.O=[N+]([O-])c1cccc(CN2CCN(Cc3ccco3)CC2)c1,-4.34
9,CCN(CC)C(=O)C1CCN(S(=O)(=O)c2ccc(-n3cnnn3)cc2)CC1,-30
10,O=C(c1cc2ccccc2oc1=O)N(Cc1ccc2c(c1)OCO2)Cc1ccco1,-59.3
11,O=C1[C@H]2CC3CCC2(O3)[C@@H]2OCCCN12 (stereo partly shown),4.02
12,O=C(NCC(c1ccco1)N1CCc2ccccc2C1)c1ccc(Cl)c([N+](=O)[O-])c1 (stereo not shown),-55.5
13,O=C(CN1CCC(C(=O)c2ccc3c(c2)OCCO3)CC1)NCc1ccc(F)cc1,-30.2
14,O=C(CCCn1c(=S)[nH]c2ccsc2c1=O)Nc1ccc2c(c1)OCO2,17.2
15,COC(=O)c1ccc(N2CCN(c3ccccc3)CC2)c(NC(=O)C2CC2)c1,-35.6
16,O=C(Nc1c(C(=O)N2CCOCC2)oc2ccccc12)c1cccc([N+](=O)[O-])c1,-20.2
17,CC(=O)N1CCN(C23CC4CC(CC(C4)C2)C3)CC1,12.3
18,Cc1ccc(-c2cc(C(=O)NCCCN3CCOCC3)c3ccccc3n2)cc1C,0.698
19,Cc1sc2nc(-c3cccnc3)[nH]c(=O)c2c1-c1ccccc1,-4.06
20,O=C(NCc1ccccc1)C1CC(=O)N(C2CCCCC2)C1 (stereo not shown),17.8
21,CCCn1nc2cc(C(=O)NCc3ccc(C)cc3)ccc2c1OCC,-1.4
22,CCn1c(SC)nnc1-c1sc2cc(Cl)ccc2c1Cl,-55.4

row,Structure (SMILES),"hERG current change (%, negative = inhibition) at 10uM [%]"
1,COc1ccc(CCN2C(=O)C(C)=C(C)C2=O)cc1OC,11.7
2,O=c1ccc2ccccc2n1Cc1cccc(F)c1,9.61
3,CCCCCn1c(NC(=O)c2ccco2)c(C(=O)OCC)c2nc3ccccc3nc21,-80.4
4,COc1cccc(Nc2nc(CN3CCOCC3)nc3sc4c(c23)CCCC4)c1,-53.1
5,CNC(=O)c1ccc(NC(=O)/C=C/c2cccc(F)c2)cc1,-18.3
6,CCOC(=O)c1cnc2ccc(OCC)cc2c1NCc1ccccc1OC,4.45
7,COc1ccc(CNC(=O)CCCn2ncn3c(cc4occc43)c2=O)cc1,-22.4
8,COc1ccc(N2CCN(CCCNC(=O)Cn3c(=O)c4cccn4c4ccccc43)CC2)cc1,-43.7
9,COc1cc(C(=O)COC(=O)C2CCN(c3ccc(C(F)(F)F)cn3)CC2)ccc1OC(F)F,-59.1
10,CCOC(=O)C1(CCOc2ccccc2)CCN(Cc2ccc(CO)o2)CC1,-73.8
11,COc1cc(CN2CCN(Cc3ccc(C)cc3)CC2)c([N+](=O)[O-])cc1OC.O=C(O)C(=O)O,-77.2
12,COc1ccc(CNC(=O)c2cc(-c3ccc(OC)c(OC)c3)on2)cc1,6.84
13,COc1ccc(C(C)=O)cc1COC(=O)c1ccc(S(=O)(=O)N(C)C)cc1,-2.42
14,COc1cc(C(CCN2CCCC(C)C2)c2c(OC)cc(OC)c3c(-c4ccccc4)cc(=O)oc23)cc(OC)c1OC (stereo not shown),-38.7
15,COc1cccc2c(=O)c(C(=O)O)c[nH]c12,-0.514
16,Cc1ccccc1-c1nc(CN2CCC(C(=O)O)CC2)c(C)o1,-18.6
17,Cc1ccc(CN2CCN(Cc3ccccn3)CC2CCO)cc1 (stereo not shown),-47.9
18,Cc1ccc(N2CC(NC(=O)C(=O)c3c(C)[nH]c4ccccc34)CC2=O)cc1 (stereo not shown),-47.8
19,CC(C)C[C@@H]1NC(=O)[C@H](CO)NC(=O)c2cc([N+](=O)[O-])cc(I)c2OCC[C@@H](C(N)=O)NC1=O,2.3

# From paper PMC4336329 (PLoS ONE, 2015)
